Results on 61 compounds are retold here after ChEMBL document CHEMBL1157539, “Thousands of chemical starting points for antimalarial lead identification” (Nature, 2010).

Molecules are shown by their SMILES.

Holding throughout (type): functional
Test [1] concerns Plasmodium falciparum. Kind of test: GSK_TCMDC: Inhibition of Plasmodium falciparum 3D7 in whole red blood cells, using parasite LDH activity as an index of growth. Test compounds present at 2uM.
The subject of test [2] is Plasmodium falciparum. Kind of test: GSK_TCMDC: Inhibition of Plasmodium falciparum Dd2 in whole red blood cells, using parasite LDH activity as an index of growth. Test compounds present at 2uM.
The next test concerns HepG2. Kind of test: GSK_TCMDC: Percent inhibition of human HepG2 cell line. Test compounds present at 10uM.

Turning to `CN(C(=O)/C=C/c1cc(C(F)(F)F)ccc1F)C1CCN(CCCCCNC(=O)/C=C/c2ccc(Cl)c(Cl)c2)C1` (stereo not drawn), the Inhibition amounted to 93% with Plasmodium falciparum [1], 1% in the test with Plasmodium falciparum [2] and 16% with HepG2.
Taken in the same sequence, the figures for `COC(=O)c1cccc(OCCNC2CCN(C[C@H](O)c3ccnc4ccc(OC)cc34)CC2)c1.O=C(O)C(=O)O` were 100%, 96% and 0%.
Taken in the same sequence, the figures for `CC(C)(C)c1ccc(CN2CCC(NC(=O)c3ccc(-c4ccccc4Cl)s3)CC2)cc1.O=C(O)C(F)(F)F` were 84%, 29% and 36%.
With `Cn1nc(C(F)(F)F)c(-c2ccc(F)cc2)c1NC(=O)Nc1ccc(F)cc1F`, the Inhibition was 100% in the test with Plasmodium falciparum [1], 98% in the test with Plasmodium falciparum [2] and 11% in the test on HepG2.
For `Nc1ccc(-c2nc3cc(-c4ccc5[nH]c(-c6ccc(N)cc6)nc5c4)ccc3[nH]2)cc1` the same measures were 100%, 96% and 45%.
Taken in the same sequence, the figures for `O=C(O)C(F)(F)F.c1cc(-c2ccc(CNC3CCOCC3)cc2)cc(-c2nc3ccccc3[nH]2)c1` were 100%, 100% and 30%.
Taken in the same sequence, the figures for `CC(=O)Nc1cc(C(=O)Nc2ccc(C3=NCCN3)cc2)ccc1C(=O)Nc1ccc(C2=NCCN2)cc1.Cl` were 96%, 92% and 12%.
For `COc1cc2nc(N3CCC(CNC(=O)c4cccc5cc[nH]c45)CC3)nc(N)c2cc1OC`, the results for the Inhibition in the test with Plasmodium falciparum [1], in the test with Plasmodium falciparum [2] and in the test on HepG2 were 98%, 24% and 33%, respectively.
Taken in the same sequence, the figures for `CNC(=O)c1ccccc1Nc1cc(Nc2cc(OC)ccn2)ncc1Cl.O=CO` were 100%, 100% and 69%.
Taken in the same sequence, the figures for `Cc1cc(Nc2ncc3c(n2)N(C2CCC2)CC3)ccc1N1CCN(C)CC1.Cl` were 100%, 100% and 27%.
For `COc1cc(Cc2cnc(N)nc2N)cc(OCCCCCC(N)=O)c1OC` the same measures were 90%, 0% and 0%.
Take `Cl.O=C(C=Cc1ccc(F)cc1)NC1CCC(CCN2CCc3ccc(-c4cnccn4)cc3CC2)CC1` (stereo not drawn): the results for the Inhibition in the test on Plasmodium falciparum [1], in the test with Plasmodium falciparum [2] and in the test with HepG2 were 99%, 65% and 32%, respectively.
On to `COc1ccc2[nH]ccc(=NN=Cc3ccc(N(C)C)cc3)c2c1`, for which the results for the Inhibition in the test with Plasmodium falciparum [1], in the test with Plasmodium falciparum [2] and with HepG2 were 100%, 95% and 4%, respectively.
For `CC(C)n1cc2c(ccc3nc(N)nc(N)c32)n1` the same measures were 92%, 0% and 65%.
Taken in the same sequence, the figures for `CC(C)(C)C(C)(C)Cc1ccc(O)c(CN2CCN(c3ccccc3)CC2)c1` were 99%, 98% and 6%.
With `Cc1c(C)n(C2CCCC2)c2ncnc(OC3CCN(CC(=O)NCC4CC4)CC3)c12`, the Inhibition with Plasmodium falciparum [1] came out at 89%; with Plasmodium falciparum [2] it was 89%; with HepG2, 20%.
As to `O=C(O)C(F)(F)F.c1cc(CNCC2CCCO2)cc(-c2ccc(-c3nc4ccccc4[nH]3)s2)c1` (stereo not drawn), the results for the Inhibition with Plasmodium falciparum [1], in the test on Plasmodium falciparum [2] and in the test with HepG2 were 95%, 30% and 8%, respectively.
For the compound `Brc1ccc(Nc2nc3ccccc3nc2Nc2ccc(Br)cc2)cc1`, the Inhibition was 100% in the test on Plasmodium falciparum [1], 100% in the test on Plasmodium falciparum [2] and 18% with HepG2.
`COc1ccc(NC(=O)CSc2nc(-c3ccccc3Cl)ns2)cc1OC`: the results for the Inhibition in the test on Plasmodium falciparum [1], with Plasmodium falciparum [2] and in the test on HepG2 were 97%, 63% and 0%, respectively.
For `c1ccc(CNc2nc(NCCN3CCCCC3)nc3ccccc23)cc1` the same measures were 87%, 8% and 19%.
Taken in the same sequence, the figures for `Cn1c(NC(=O)C2CCCN(C(=O)c3ccc(O)c(-c4ccc(Cl)c(Cl)c4)c3)C2)nc2ccccc21` (stereo not drawn) were 98%, 99% and 0%.
In the case of `CCOc1cc(C)ccc1C1CCN(CCCCNC(=O)c2ccc(NC(=O)c3cc(Cl)cc(Cl)c3)cc2)CC1`, the Inhibition in the test with Plasmodium falciparum [1] stood at 99%; with Plasmodium falciparum [2] it was 78%; in the test on HepG2 it was 4%.
For `O=C(Nc1ccccc1)c1ccc(N2CCC(COc3cccc(C(F)(F)F)c3)CC2)nc1` the same measures were 96%, 83% and 11%.
For `Cc1cccc(-c2nc3[nH]c(=O)cc(NC(=O)C(C)C)n3n2)c1` the same measures were 96%, 93% and 0%.
For `CC(C)CNCc1ccc(-c2ccc(CN(C(=O)NCCc3ccccc3)C3CCN(Cc4ccccc4)CC3)cc2)cc1.O=C(O)C(F)(F)F` the same measures were 98%, 62% and 37%.
Consider `Cc1cccc2nc(-c3ccc(-c4cccc(NC(=O)Nc5ccccc5)c4)cc3)[nH]c12`, for which the Inhibition with Plasmodium falciparum [1] was 100%; in the test on Plasmodium falciparum [2], 14%; in the test on HepG2, 18%.
For `COCCCNc1nc2cc(OC)c(OC)cc2c2nc(-c3ccccc3)nn12` the same measures were 95%, 97% and 6%.
Taken in the same sequence, the figures for `Cc1ccc(-c2nc(Nc3ccncc3)c3ccccc3n2)s1` were 95%, 34% and 6%.
For `COc1ccc(NC(=O)N2CCN(CCCCCNC(=O)/C=C/c3ccc(C(F)(F)F)cc3)CC2)cc1Cl` the same measures were 94%, 0% and 25%.
In the case of `COc1ccc(CNC2Cc3ccccc3C2)cc1-c1ccc(S(=O)(=O)NCCc2ccccn2)s1.O=C(O)C(F)(F)F`, the Inhibition with Plasmodium falciparum [1] is listed as 92%; in the test with Plasmodium falciparum [2], 22%; in the test on HepG2, 11%.
Take `CCc1c(CCNCCCCCCNCCc2ccc(OC)c(OC)c2C)ccc(OC)c1OC.Cl`: the Inhibition in the test on Plasmodium falciparum [1] worked out at 98%; in the test with Plasmodium falciparum [2] it was 1%; in the test with HepG2, 16%.
Regarding `C[C@H](Cc1ccc(OCCCOc2ccc(C[C@@H](C)NC[C@H](O)c3cccc(Cl)c3)cc2)cc1)NC[C@H](O)c1cccc(Cl)c1.Cl`, the Inhibition with Plasmodium falciparum [1] was found to be 99%; in the test with Plasmodium falciparum [2] it was 92%; in the test on HepG2, 99%.
With `COc1ccc2ncc(C#N)c(CCN3C4CCC3CC(NCc3ccc5c(n3)NC(=O)CS5)C4)c2c1.Cl` (stereo not drawn), the figures for the Inhibition in the test with Plasmodium falciparum [1], in the test with Plasmodium falciparum [2] and in the test with HepG2 were 95%, 27% and 6%, respectively.
For `N#Cc1ccc(N/C(=N\c2cccc(Cl)c2Cl)NC2Cc3ccccc3C2)c(O)c1` the same measures were 94%, 77% and 15%.
For `C[C@H](Nc1c(Nc2ccc3[nH]ccc3c2)c(=O)c1=O)C1CCCCC1` the same measures were 96%, 11% and 7%.
With `CC(C)(C)[C@@H](Nc1ccc(C#N)c2ccccc12)C(=O)NC1(Cc2ccc(O)c(Br)c2)CCCC1`, the Inhibition in the test on Plasmodium falciparum [1] is 84%; in the test with Plasmodium falciparum [2], 16%; with HepG2, 2%.
For `Cc1cc(-c2nc3ccc(N4CCN(C)CC4)cc3[nH]2)nn1Cc1cc(Cl)ccc1OCC(C)C.Cl`, the Inhibition is given as 99% in the test on Plasmodium falciparum [1], 67% in the test with Plasmodium falciparum [2] and 41% in the test with HepG2.
For `CCN1CCN(c2cc(C)c3cc(NC(=O)c4ccc(N(CC)CC)cc4)ccc3n2)CC1` the same measures were 95%, 41% and 38%.
Taken in the same sequence, the figures for `O=S(=O)(c1ccccc1C(F)(F)F)C1CC2CCC(C1)N2S(=O)(=O)c1ccc(Cl)c(C(F)(F)F)c1` (stereo not drawn) were 97%, 99% and 4%.
`O=c1cc(NCCCNC2CCc3ccc(Cl)cc32)[nH]c2ccccc12` (stereo not drawn): the Inhibition came out at 92% with Plasmodium falciparum [1], 39% with Plasmodium falciparum [2] and 0% in the test with HepG2.
Taken in the same sequence, the figures for `COc1cccc(NC(=O)CSc2nc(-c3ccccc3Cl)ns2)c1` were 99%, 100% and 7%.
For `Br.CC(C)Oc1ccc(CCCON2C(=N)N=C(N)NC2(C)C)cc1` the same measures were 96%, 94% and 66%.
For `COc1ccc(-c2cncc3ccc(C(=O)NCc4ccncc4)nc23)cc1` the same measures were 100%, 98% and 25%.
With `O=C(Nc1cccc(-c2ccc(-c3nc4ccccc4[nH]3)cc2)c1)c1ccncc1`, the values for the Inhibition with Plasmodium falciparum [1], in the test with Plasmodium falciparum [2] and with HepG2 were 100%, 58% and 30%, respectively.
Taken in the same sequence, the figures for `O=C(/C=C/c1cccc(Cl)c1)NCCCCCN1CCC(c2c[nH]c3ccccc23)CC1` were 89%, 17% and 46%.
Taken in the same sequence, the figures for `O=C(Nc1ccccc1Oc1ccccc1)NC1CCN(c2ccnc3cc(Cl)ccc23)C1.O=C(O)C(F)(F)F` (stereo not drawn) were 99%, 74% and 0%.
Consider `Cc1cccc(C)c1C1CCN(CCCCNC(=O)c2cc3ccccc3[nH]2)CC1`, for which the results for the Inhibition with Plasmodium falciparum [1], with Plasmodium falciparum [2] and with HepG2 were 90%, 18% and 46%, respectively.
For `CCN(CC)CCN(Cc1ccc(-c2ccc(C(F)(F)F)cc2)cc1)C(=O)Cn1c(CCc2cc(F)c(F)c(F)c2)nc(=O)c2ccccc21.O=C(O)C(O)C(O)C(=O)O` the same measures were 100%, 70% and 31%.
Taken in the same sequence, the figures for `CCNc1cc(C(=O)N[C@@H](Cc2ccccc2)[C@H](O)CNCc2cccc(OC)c2)c(OC)c(N2CCCCS2(=O)=O)c1` were 97%, 96% and 11%.
On to `CS(=O)(=O)CCNCc1ccc(-c2ccc3c(Nc4ccc(Oc5ccccn5)cc4)ccnc3c2)o1`, for which the figures for the Inhibition with Plasmodium falciparum [1], with Plasmodium falciparum [2] and in the test with HepG2 were 100%, 99% and 0%, respectively.
Taken in the same sequence, the figures for `COc1ccc2nccc([C@@H](O)CN3CCC(NC(=O)C(c4cc5ccccc5o4)N4CCN(Cc5ccccc5)CC4)CC3)c2c1` (stereo partly drawn) were 91%, 75% and 30%.
For the compound `COc1ccc2ncc(F)c(CCN3CC[C@H](NCc4cc5c(s4)CCCN5)[C@H](O)C3)c2n1.Cl`, the results for the Inhibition in the test with Plasmodium falciparum [1], in the test on Plasmodium falciparum [2] and in the test on HepG2 were 96%, 16% and 2%, respectively.
As to `Cc1cccc2nc(-c3ccc(-c4ccc(CN5CCN(CCO)CC5)cc4)s3)[nH]c12.O=C(O)C(F)(F)F`, the results for the Inhibition with Plasmodium falciparum [1], in the test on Plasmodium falciparum [2] and with HepG2 were 92%, 47% and 34%, respectively.
In the case of `COc1ccccc1CCNc1nc(C)cc(N[C@@H](Cc2ccccc2)C(=O)NCc2cccs2)n1.O=C(O)C(F)(F)F`, the Inhibition with Plasmodium falciparum [1] is given as 100%; in the test on Plasmodium falciparum [2], 73%; in the test on HepG2 it was 18%.
Taken in the same sequence, the figures for `Cc1cc(Nc2c(C(N)=O)cnc3cc(-c4ccoc4)ccc23)ccc1N1CCN(C)CC1.Cl` were 100%, 100% and 7%.
Taken in the same sequence, the figures for `COc1cc2nccc(Nc3cccc(Oc4ccccc4)c3)c2cc1OC.Cl` were 100%, 95% and 25%.
Taken in the same sequence, the figures for `Cc1nnc2sc(-c3cccc(NC(=O)c4ccc(N5CCCCC5)c([N+](=O)[O-])c4)c3)nn12` were 87%, 20% and 3%.
Turning to `NC(Cc1cccc(I)c1)C(=O)NCC1CCCO1.O=C(O)C(F)(F)F` (stereo not drawn), the Inhibition in the test on Plasmodium falciparum [1] stood at 98%; in the test with Plasmodium falciparum [2], 50%; in the test on HepG2 it was 52%.
Taken in the same sequence, the figures for `O=C(/C=C/C=C/c1ccccc1)NCCCCCN1CCC(c2c[nH]c3ccccc23)CC1` were 85%, 7% and 28%.
For `CCN(CC)CCOC(=O)c1ccc(NC(=O)c2cn(-c3ccccc3)nc2-c2cccs2)cc1.Cl` the same measures were 100%, 59% and 25%.
For `Cl.N=C(NC1CC1)c1ccc2[nH]c(CCCCCc3nc4cc(C(=N)NC5CC5)ccc4[nH]3)nc2c1` the same measures were 89%, 72% and 0%.

Broadly, the Inhibition is the share of the control response that was lost under treatment.
